The test system of one experiment is WaGa. In words: qHTS assay to identify novel small-molecules to repurpose for Merkel cell carcinoma treatment (AID 1296009). Further: nearly all actives have a fitted effect of over 60% in size. Further: potency means the concentration at half of the fitted maximal effect. The settings on record: MCC and control cell lines, CellTiter-Glo viability, 72 h; series mostly up to 46 µM. In a few lines:
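qHTS format: cells treated with library compounds in DMSO across 8 (NPC) or 11 (MIPE) concentrations. Readout after 72 hr at 37 degree celsius was CellTiter-Glo luminescence.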

The test system of a further experiment is C33A. Nature of the experiment: Primary qHTS to identify gynecologic anti-cancer compounds using libraries of approved drugs and bioactive compounds (AID 1345084). Further: nearly all actives have a fitted effect of over 55% in size. Further: potency means the concentration at half of the fitted maximal effect. The settings on record: Gynecologic cancer cell panel viability, ATPlite luminescence, 48 h; series mostly up to 57.5 µM. In a few lines:
(§1)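 Five-concentration response, 48 h; readout is ATP-driven luciferase luminescence.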

In the next experiment the test system is CASKI. Described as above. The settings on record: Gynecologic cancer cell panel viability, ATPlite luminescence, 48 h; series mostly up to 57.5 µM. In a few lines:
as §1

For the next experiment, the system named is Es-2. The experiment is described as above. Conditions: Gynecologic cancer cell panel viability, ATPlite luminescence, 48 h; series mostly up to 57.5 µM. Summed up:
as §1

In another experiment the test system is HeLa. Described as above. Conditions: Gynecologic cancer cell panel viability, ATPlite luminescence, 48 h; series mostly up to 57.5 µM. In a few lines:
as §1

The test system of the next experiment is Hek293T. Described as above. Conditions: Gynecologic cancer cell panel viability, ATPlite luminescence, 48 h, control line for the selectivity index; series mostly up to 57.5 µM. In a few lines: as §1
In another experiment the test system is JEG-3. The experiment is described as above. Conditions: Gynecologic cancer cell panel viability, ATPlite luminescence, 48 h; series mostly up to 57.5 µM. Summed up:
as §1

The subject of the next experiment is OV90. The description is as above. Conditions: Gynecologic cancer cell panel viability, ATPlite luminescence, 48 h; series mostly up to 57.5 µM. Summed up: as §1
In a further experiment the test system is PA-1. The experiment is described as above. Conditions: Gynecologic cancer cell panel viability, ATPlite luminescence, 48 h; series mostly up to 57.5 µM. In a few lines: as §1
The next experiment concerns SKOV3. The experiment is described as above. The settings on record: Gynecologic cancer cell panel viability, ATPlite luminescence, 48 h; series mostly up to 57.5 µM. In a few lines:
as §1

Another experiment concerns Tov-21-G. The description is as above. Conditions: Gynecologic cancer cell panel viability, ATPlite luminescence, 48 h; series mostly up to 57.5 µM. In a few lines: as §1
In the next experiment the test system is Tov112D. The experiment is described as above. The settings on record: Gynecologic cancer cell panel viability, ATPlite luminescence, 48 h; series mostly up to 57.5 µM. In a few lines: as §1
Experiment [1] in a line: Drug repurposing screens with cells derived from glioblastoma tumor samples (AID 1345199). Further: nearly all actives have a fitted effect of over 40% in size. Further: potency means the concentration at half of the fitted maximal effect. On activity, negative = cell killing: on the % scale 0 is the no-effect control and ±100 the full control effect. Conditions: GBM patient neurospheres viability, ATP luminescence, 48 h. Summed up:
(§2)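 Four patient lines of CD133+ GBM neurospheres were screened at several concentrations; hits were retested in those lines plus three slower-growing GBM lines, using 48-hour treatment and ATP-based viability.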

In a further experiment the test system is CAOV3. In words: Primary qHTS to identify gynecologic anti-cancer compounds using libraries of approved drugs and bioactive compounds (AID 1345084). Further: nearly all actives have a fitted effect of over 55% in size. Further: potency means the concentration at half of the fitted maximal effect. The settings on record: Gynecologic cancer cell panel viability, ATPlite luminescence, 48 h; series mostly up to 57.5 µM. Summed up:
as §1

Another experiment has as its system astro. In words: Drug repurposing screens with cells derived from glioblastoma tumor samples (AID 1345199). Further: nearly all actives have a fitted effect of over 40% in size. Further: potency means the concentration at half of the fitted maximal effect. On activity, negative = cell killing: on the % scale 0 is the no-effect control and ±100 the full control effect. Conditions: viability, ATP luminescence, 48 h; series mostly up to 45.9 µM. Summed up: as §2
Experiment [2] addresses Nuclear receptor subfamily 1 group I member 2 (Rattus norvegicus) (UniProt Q9R1A7). In words: qHTS assay for small molecule activators of the rat pregnane X receptor (rPXR) signaling pathway (AID 651751; call rule not given here; further: 0% is about no effect). The settings on record: rPXR reporter cells, luciferase (One-Glo), 24 h.
The nature of experiment [3]: qHTS assay for small molecule activators of the human pregnane X receptor (PXR) signaling pathway (AID 720659; call rule not given here; further: 0% is about no effect).
The mark [4] stands for this setting: at 45.9 µM (top of the series), tumour line B.
[5] abbreviates: at 45.9 µM (top of the series), tumour line D.
[6] abbreviates: at 46 µM (top of the series), tumour line A.

Values joined by “and” are separate entries in the source; they are usually repeats but may differ in a detail not shown here. Identical values can stand only once. Unmarked numbers belong to inactive results. Inconclusive results are not listed. Active and inactive are the calls of the source. Unless noted, the call rests on the fitted dose curve; in most records, active means well fitted curve in the direction sought with a large enough effect; inconclusive means small, poorly fitted or top-dose-only effect, or another doubt; inactive means no such curve, though single readings can be large; an effect the other way counts as inactive or inconclusive.

Chain of Nuclear receptor subfamily 1 group I member 2 (Rattus norvegicus) (Q9R1A7 whole entry, looked up): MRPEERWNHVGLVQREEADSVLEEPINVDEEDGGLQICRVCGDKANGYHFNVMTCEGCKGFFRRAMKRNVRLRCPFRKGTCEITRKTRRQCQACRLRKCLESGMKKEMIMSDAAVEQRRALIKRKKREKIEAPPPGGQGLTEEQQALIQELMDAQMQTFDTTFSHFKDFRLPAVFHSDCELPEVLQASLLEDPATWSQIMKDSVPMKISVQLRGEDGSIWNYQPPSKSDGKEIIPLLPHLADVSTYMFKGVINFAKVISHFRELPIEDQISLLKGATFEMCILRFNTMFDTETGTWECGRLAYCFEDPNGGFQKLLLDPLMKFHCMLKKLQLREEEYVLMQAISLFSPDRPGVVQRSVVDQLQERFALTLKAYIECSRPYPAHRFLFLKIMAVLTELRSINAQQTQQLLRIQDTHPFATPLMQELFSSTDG

With `CN1C(=O)COc2c(C(=O)NC3CN4CCC3CC4)cc(Cl)cc21` (configuration not stated), the Potency result with WaGa, in the experiment with C33A, in the experiment on Es-2, in the experiment on HeLa, in the experiment on OV90 and in the experiment on PA-1 was “inactive” in each case. Moreover, the Potency entry in the experiment with Tov-21-G and with Tov112D was “inactive” throughout. For the same compound, the compound was classed as inactive with CASKI, in the experiment with Hek293T, with JEG-3 and in the experiment with SKOV3. Moreover, the Potency in [1] (tumour line A) was 22.4 µM (active).

`O=C(O)c1ccc(=O)[nH]c1`: the Potency entry with WaGa, in the experiment with C33A, in the experiment with Es-2, in the experiment on HeLa, in the experiment on OV90 and with PA-1 was “inactive” in each case. Further, the Potency result in the experiment with Tov-21-G and in the experiment with Tov112D was “inactive” in each case. The outcome in the experiment on CAOV3, with CASKI and in the experiment on Hek293T was inactive.

`CN1C(=O)CCS(=O)(=O)C1c1ccc(Cl)cc1` (configuration not stated): the Potency entry in the experiment with WaGa, with C33A, in the experiment with Es-2, in the experiment with HeLa, with OV90 and in the experiment with PA-1 was “inactive” throughout. Further, the Potency entry with Tov-21-G and with Tov112D was “inactive” throughout. The compound was called inactive in the experiment with CAOV3, in the experiment on CASKI, in the experiment with Hek293T and with JEG-3. For the same compound, the activity, negative = cell killing in experiment [1] (setting [4]) was -12.1% and -22.6%; in experiment [1] (setting [5]) it was -13.6% and -16.2%; in experiment [1] (setting [6]), -23.1% and -4.54%.

As to `COC1CC(=C(c2cccs2)c2cccs2)C[N+](C)(C)C1` (configuration not stated), the Potency with WaGa is 11.9 µM (active). Moreover, the Potency entry in the experiment on C33A, in the experiment with Es-2, in the experiment with OV90, with Tov-21-G, in the experiment on Tov112D and in the experiment on astro was “inactive” throughout. The compound was classed as inactive in the experiment with CAOV3, in the experiment on Hek293T, in the experiment on JEG-3 and in the experiment with SKOV3.

With `C[C@H]1[C@@H]2Cc3ccc(O)cc3[C@@]1(C)CCN2C`, the Potency result in the experiment on WaGa, with C33A, with Es-2, in the experiment on HeLa, in the experiment with PA-1 and in the experiment on Tov-21-G was “inactive” throughout. The Potency entry in the experiment with Tov112D was “inactive”. The compound was called inactive in the experiment on CAOV3, in the experiment on CASKI, in the experiment with Hek293T, with JEG-3 and in the experiment on SKOV3. The activity, negative = cell killing in experiment [1] (at 231 µM (top of the series), tumour line B) is -0.237%; in experiment [1] (at 231 µM (top of the series), tumour line D), -19.7%. For the same compound, the Potency in experiment [1] (tumour line A) was 112 µM (active).

Regarding `C[C@]12CC[C@@H]3c4ccc(OC(=O)N(CCCl)CCCl)cc4CC[C@H]3[C@@H]1CC[C@@H]2O`, the Potency result in the experiment with WaGa was “inactive”. Besides, in the experiment on HeLa, the Potency is 35.5 µM (active). Further, the results for the activity, negative = cell killing in experiment [1] (setting [4]), in experiment [1] (setting [5]) and in experiment [1] (setting [6]) were -7.93%, -5.83% and -29.8%, respectively.

Consider `CC(C)c1cccc(C(C)C)c1O`, for which the Potency result in the experiment with WaGa, in the experiment with C33A, in the experiment on Es-2, with HeLa, with OV90 and with PA-1 was “inactive” throughout. The Potency entry with Tov-21-G and in the experiment with Tov112D was “inactive” throughout. Moreover, the compound was classed as inactive with CASKI, in the experiment on Hek293T, with JEG-3 and in the experiment with SKOV3. For the same compound, the values for the activity, negative = cell killing in experiment [1] (setting [4]), in experiment [1] (setting [5]) and in experiment [1] (setting [6]) were 6.49%, 2.93% and -26.1%, respectively. The max response in [2] is -2.57%.

For the compound `Nc1ccccc1C(=O)O`, the Potency result in the experiment on WaGa, in the experiment with C33A, with Es-2, in the experiment on HeLa, with OV90 and in the experiment on PA-1 was “inactive” in each case. Also, the Potency result with Tov-21-G and in the experiment on Tov112D was “inactive” in each case. Further, the compound was called inactive (in the experiment on CASKI; in the experiment with Hek293T; with JEG-3; in [3]). For the same compound, the activity, negative = cell killing is 2.36% in [1] (setting [4]), -8.9% in [1] (setting [5]) and -2.87% in experiment [1] (setting [6]). The max response in experiment [2] was -1.41%.
